Assay [1] can be described thus: ATG_TGFb_CIS: Attagene CIS-FACTORIAL HepG2 Assay for human Transforming Growth Factor (TGF) (AID 2282967). As to conditions: HepG2 Attagene CIS TGFb reporter, mRNA transcription; actives raise or lower the signal. A digest of the protocol:
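HepG2 cells transiently transfected with cis-promoter-driven multiplexed reporter units; 24 h compound exposure. Reporter mRNA measured by RT-PCR, 6-FAM labeling, HpaI digestion and capillary electrophoresis; bidirectional fit versus DMSO baseline.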

The target in assay [2] is Nuclear receptor subfamily 1 group I member 3 (Homo sapiens) (UniProt Q14994). Briefly: ATG_CAR_TRANS: Attagene TRANS-FACTORIAL HepG2 Assay for human Constitutive Androstane Receptor (CAR) (AID 2282969; active means hit-call score of the fitted dose curve at least 0.9, where 1 is the maximum;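 further: activators raise reporter mRNA above DMSO so AC50 marks induction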). As to conditions: HepG2 Attagene TRANS-FACTORIAL CAR reporter. A digest of the protocol:
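Readout is reporter mRNA induction, quantified by fluorescent primer extension and capillary electrophoresis after RT-PCR. Cells were HepG2 transiently carrying chimeric NR-Gal4 constructs with GAL4-UAS reporters, treated for 24 h; activity scored upward from DMSO.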

The target of assay [3] is X-box-binding protein 1 (Homo sapiens) (UniProt P17861). Briefly: ATG_Xbp1_CIS: Attagene CIS-FACTORIAL HepG2 Assay for human X-box Binding Protein 1 (XBP1) (AID 2282972). As to conditions: HepG2 XBP1 cis-element reporter, Attagene multiplex; actives raise or lower the signal. A digest of the protocol: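 HepG2, transient MRTU transfection (cis-promoter driven), 24 h compound exposure. Total RNA → oligo(dT) RT → PCR → 6-FAM labeling → HpaI cut → CE. Bidirectional fit vs DMSO.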

The nature of assay [4]: ATG_M_19_TRANS: Attagene TRANS-FACTORIAL HepG2 Assay for M19 Transcription Factor (Internal Marker) (AID 2282974; active means hit-call score of the fitted dose curve at least 0.9, where 1 is the maximum). As to conditions: HepG2 Attagene TRANS-FACTORIAL M19 internal marker reporter. A digest of the protocol:
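Using RT-PCR and capillary electrophoresis, reporter mRNA from transiently transfected human HepG2 cells was quantified following 24 h exposure; activity was fitted in the positive direction against DMSO.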

Assay [5] can be described thus: ATG_VDRE_CIS: Attagene CIS-FACTORIAL HepG2 Assay for human Vitamin D Receptor Element (VDRE) (AID 2282968). As to conditions: HepG2 VDRE cis-reporter transcription, actives raise or lower the signal. A digest of the protocol:
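Reporter mRNA induction, quantified by capillary electrophoresis of fluorescently labelled RT-PCR products, was read 24 h after dosing HepG2 cells carrying transiently transfected cis-regulated reporter units; gain or loss relative to DMSO.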

The nature of assay [6]: ATG_GAL4_TRANS: Attagene TRANS-FACTORIAL HepG2 Assay for GAL4 (Internal Marker) (AID 2282976; active means hit-call score of the fitted dose curve at least 0.9, where 1 is the maximum). As to conditions: HepG2 Attagene TRANS GAL4 internal marker reporter. The protocol: ATG_TRANS is a cell-based, multiplexed-readout assay that uses HepG2, a human liver cell line, with measurements taken at 24 hours after chemical dosing in a 24-well plate.ATG_GAL4_TRANS is one of 30 assay component(s) measured or calculated from the ATG_TRANS assay. It is designed to make measurements of mRNA induction, a form of inducible reporter, as detected with fluorescence intensity signals by Reverse transcription polymerase chain reaction (RT-PCR) and Capillary electrophoresis technology.Data from the assay component ATG_GAL4_TRANS was analyzed into 1 assay endpoint. This assay endpoint, ATG_GAL4_TRANS, was analyzed in the positive analysis fitting direction relative to DMSO as the negative control and baseline of activity. Using a type of inducible reporter, measures of mRNA for gain-of-signal activity can be used to understand the background control at the transcription factor-level as they relate to the gene . Furthermore, this assay endpoint can be referred to as a secondary readout, because this assay has produced multiple assay endpoints where this one serves a background control function. To generalize the intended target to other relatable targets, this assay endpoint is annotated to the background measurement intended target family, where the subfamily is baseline control.
Human liver HepG2 cells are transiently transfected with multiple reporter transcription units (MRTUs) in 6-well plates using FuGene 6 reagent (Roche; 3 ml FuGene/1 mg DNA). The MRTU constructs are regulated by a cis-regulating element (promoter). […] A major difference between the CIS and TRANS system is that in CIS activities of endogenous TFs are measured, whereas the TRANS assay evaluates changes in activities of exogenous, chimeric NR-Gal4 proteins. […] At the end of 24 hour incubation, total RNA was isolated using TriZol reagent (Invitrogen). The isolated RNA is then reverse-transcribed using oligo(dT) primer and Mo-MLV reverse transcriptase (Invitrogen) with DNAse I (Ambion) treatment for 30 min. The one-tenth of the produced cDNA was amplified by PCR using Taq DNA polymerase (Invitrogen) and two reporter sequence-specific primers. The PCR products were fluorescently labeled by primer extension with 6-arboxyfluorescein (6-FAM) 5'-labeled reporter sequence-specific primer (2 min at 95 C, 20 s at 68 C and 10 min at 72 C) and these products were digested with 5U of HpaI (New England Biolabs) for 2h at 37 C. The fragments were purified using Qiaquick PCR columns (Qiagen), analyzed on an ABI 3130xL genetic analyzer (Applied Biosystems) with peak positions identified by using a set of X-rhodamine (ROX)-labeled MapMarker1000 molecular weight standards (BioVentures). The raw capillary electrophoresis data was processed using Attagraph software (Attagene).

Assay [7] deals with Androgen receptor (Homo sapiens) (UniProt P10275). Briefly: ATG_AR_TRANS: Attagene TRANS-FACTORIAL HepG2 Assay for human Androgen Receptor (AR) (AID 2282973; active means hit-call score of the fitted dose curve at least 0.9, where 1 is the maximum). The following applies: HepG2 Attagene TRANS-FACTORIAL AR reporter transcription. A digest of the protocol:
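Transfected HepG2, 24 h treatment, chimeric NR-Gal4 driving GAL4-UAS reporters. mRNA induction by RT-PCR/capillary electrophoresis fluorescence; DMSO as negative control and baseline.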

The target of assay [8] is Steroid hormone receptor ERR1 (Homo sapiens) (UniProt P11474). Description: ATG_ERRa_TRANS: Attagene TRANS-FACTORIAL HepG2 Assay for human Estrogen-Related Receptor alpha (ERRa) (AID 2282971; active means hit-call score of the fitted dose curve at least 0.9, where 1 is the maximum). As to conditions: HepG2 Attagene TRANS reporter, ERRa transactivation. The method, boiled down:
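HepG2 cells were transiently transfected with multiple GAL4-UAS reporter units, then dosed with compound for 24 h. Total RNA was reverse-transcribed, reporter cDNA PCR-amplified and fluorescently labelled, and fragments resolved by capillary electrophoresis; induction was compared with DMSO.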

Inconclusive results are not listed. The source made the active and inactive calls. How the source made its calls, unless noted: active means hit-call score of the fitted dose curve at least 0.9, where 1 is the maximum; inactive means score below 0.9.

Sequence of X-box-binding protein 1 (Homo sapiens) (P17861 whole entry, looked up): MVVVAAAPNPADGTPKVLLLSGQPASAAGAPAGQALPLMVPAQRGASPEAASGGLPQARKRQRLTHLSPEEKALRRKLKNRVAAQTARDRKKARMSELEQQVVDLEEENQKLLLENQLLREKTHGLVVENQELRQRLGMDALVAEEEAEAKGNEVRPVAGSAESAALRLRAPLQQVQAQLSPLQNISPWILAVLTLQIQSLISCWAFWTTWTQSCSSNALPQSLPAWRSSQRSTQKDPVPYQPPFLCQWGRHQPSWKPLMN
Sequence of Steroid hormone receptor ERR1 (Homo sapiens) (P11474 whole entry, looked up, the tested form may be a part): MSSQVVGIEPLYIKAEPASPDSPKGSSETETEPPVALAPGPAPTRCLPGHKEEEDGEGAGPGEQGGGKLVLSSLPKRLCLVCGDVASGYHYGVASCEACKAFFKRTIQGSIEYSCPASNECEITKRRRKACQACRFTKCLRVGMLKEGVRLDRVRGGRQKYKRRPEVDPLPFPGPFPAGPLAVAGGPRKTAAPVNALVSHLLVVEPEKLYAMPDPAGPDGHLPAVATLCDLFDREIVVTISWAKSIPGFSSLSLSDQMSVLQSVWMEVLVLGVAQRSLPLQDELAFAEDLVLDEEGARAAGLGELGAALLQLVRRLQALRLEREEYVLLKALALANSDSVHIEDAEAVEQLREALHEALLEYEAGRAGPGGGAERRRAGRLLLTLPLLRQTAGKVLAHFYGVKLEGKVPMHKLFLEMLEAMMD
Sequence of Androgen receptor (Homo sapiens) (P10275 whole entry, looked up, the tested form may be a part): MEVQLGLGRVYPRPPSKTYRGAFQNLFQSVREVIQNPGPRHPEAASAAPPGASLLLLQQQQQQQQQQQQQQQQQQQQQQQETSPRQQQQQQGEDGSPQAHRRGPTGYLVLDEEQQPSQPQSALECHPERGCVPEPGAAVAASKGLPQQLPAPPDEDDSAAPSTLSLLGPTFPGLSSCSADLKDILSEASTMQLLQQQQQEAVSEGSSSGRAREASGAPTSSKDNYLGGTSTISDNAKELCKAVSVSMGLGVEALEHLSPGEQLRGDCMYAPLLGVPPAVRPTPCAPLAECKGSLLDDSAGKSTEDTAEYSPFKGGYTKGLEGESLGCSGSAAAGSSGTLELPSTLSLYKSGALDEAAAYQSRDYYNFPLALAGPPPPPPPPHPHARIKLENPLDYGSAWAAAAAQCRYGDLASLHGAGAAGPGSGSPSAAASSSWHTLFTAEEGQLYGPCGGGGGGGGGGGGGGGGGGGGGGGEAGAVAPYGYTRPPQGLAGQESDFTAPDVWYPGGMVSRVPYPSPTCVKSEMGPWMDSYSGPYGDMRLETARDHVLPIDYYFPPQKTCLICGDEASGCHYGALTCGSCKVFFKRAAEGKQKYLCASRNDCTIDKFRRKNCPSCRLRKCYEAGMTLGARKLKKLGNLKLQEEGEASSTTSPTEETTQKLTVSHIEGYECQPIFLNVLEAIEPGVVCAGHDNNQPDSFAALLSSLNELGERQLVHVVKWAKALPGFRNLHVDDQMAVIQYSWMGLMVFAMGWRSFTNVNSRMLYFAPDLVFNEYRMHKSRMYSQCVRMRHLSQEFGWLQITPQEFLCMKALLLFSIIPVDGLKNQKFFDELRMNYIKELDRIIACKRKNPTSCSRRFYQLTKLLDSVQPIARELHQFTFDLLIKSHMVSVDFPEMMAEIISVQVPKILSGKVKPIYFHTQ
Sequence of Nuclear receptor subfamily 1 group I member 3 (Homo sapiens) (Q14994 whole entry, looked up, the tested form may be a part): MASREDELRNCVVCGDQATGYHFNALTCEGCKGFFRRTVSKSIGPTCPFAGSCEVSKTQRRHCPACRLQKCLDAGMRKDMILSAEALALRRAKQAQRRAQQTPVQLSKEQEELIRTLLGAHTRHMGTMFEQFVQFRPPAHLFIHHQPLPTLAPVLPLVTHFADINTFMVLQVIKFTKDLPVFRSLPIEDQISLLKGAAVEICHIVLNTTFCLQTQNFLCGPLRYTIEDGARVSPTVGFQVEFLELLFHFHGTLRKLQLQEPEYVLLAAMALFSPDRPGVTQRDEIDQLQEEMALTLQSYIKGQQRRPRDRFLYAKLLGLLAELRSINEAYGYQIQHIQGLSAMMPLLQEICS

Regarding `CCNc1nc(Cl)nc(NC(C)(C)C#N)n1`, the result in assay [1], in assay [2], in assay [3] and in assay [4] was inactive.
For the compound `CC1=NNC(=O)N(/N=C/c2cccnc2)C1`, the result in assay [1], in assay [5] and in assay [3] was inactive.
Turning to `CC(C)[C@H](C(=O)O[C@H](C#N)c1cccc(Oc2ccccc2)c1)c1ccc(Cl)cc1`, the outcome in assay [1], in assay [2], in assay [3] and in assay [4] was inactive.
For the compound `CCCOCC(=Nc1ccc(Cl)cc1C(F)(F)F)n1ccnc1`, the compound was classed as inactive in assay [1], in assay [5], in assay [3], in assay [4] and in assay [6].
Regarding `CCCCOC(=O)c1ccccc1C(=O)O`, the compound was called inactive in assay [1], in assay [2], in assay [3], in assay [7] and in assay [4].
Take `C[N+]1(C)CCCCC1`: the call in assay [1], in assay [5], in assay [3] and in assay [4] was inactive.
As to `CC(C)=CC1C(C(=O)OCN2C(=O)C3=C(CCCC3)C2=O)C1(C)C` (stereo unspecified), the compound was classed as inactive in assay [1], in assay [7] and in assay [4]. The AC50 was 31.7 µM (active) in assay [5] and 50 µM (active) in assay [3].
For the compound `CN(C)[C@@H]1C(=O)C(C(N)=O)=C(O)[C@@]2(O)C(=O)C3=C(O)c4c(O)cccc4[C@@](C)(O)[C@H]3[C@H](O)[C@@H]12`, the outcome in assay [1], in assay [3], in assay [4] and in assay [6] was inactive.
Turning to `CNC(=O)ON=C(C)SC`, the compound was classed as inactive in assay [1], in assay [5], in assay [3] and in assay [4].
In the case of `CCOC(=O)COc1cc(-c2nn(C)c(OC(F)F)c2Cl)c(F)cc1Cl`, the compound was classed as inactive in assay [1], in assay [5], in assay [8], in assay [3] and in assay [4].
In the case of `S=C1NCCN1`, the compound was classed as inactive in assay [1], in assay [5] and in assay [3].
Consider `CN(C)C(=O)Nc1cccc(C(F)(F)F)c1`, for which the outcome in assay [1], in assay [5], in assay [3] and in assay [4] was inactive.
For `CCOC(=O)CC(SP(=O)(OC)OC)C(=O)OCC` (stereo unspecified), the call in assay [1], in assay [2], in assay [3] and in assay [4] was inactive.
As for `Nc1nc(N)nc(NC2CC2)n1`, the compound was called inactive in assay [1], in assay [8], in assay [3] and in assay [4].
Turning to `CCOP(=S)(OCC)SCCSCC`, the compound was classed as inactive in assay [1], in assay [2] and in assay [3].
In the case of `C[Si](Cn1cncn1)(c1ccc(F)cc1)c1ccc(F)cc1`, the call in assay [1] and in assay [3] was inactive. Moreover, the AC50 in assay [5] was 27.6 µM (active).
On to `CCOP(=S)(OCC)Oc1ccc([N+](=O)[O-])cc1`, for which the outcome in assay [1], in assay [2] and in assay [3] was inactive.
On to `COP(=O)(OC)OC(Br)C(Cl)(Cl)Br` (stereo unspecified), for which the outcome in assay [1], in assay [5], in assay [3] and in assay [4] was inactive.
As to `Cc1nn(-c2cc(NS(C)(=O)=O)c(Cl)cc2Cl)c(=O)n1C(F)F`, the call in assay [1], in assay [8], in assay [3], in assay [7] and in assay [4] was inactive. The concentration at half-maximal activity (AC50) in assay [5] was 30.8 µM (active).
For the compound `CCC(=NOC/C=C/Cl)C1=C(O)CC(C2CCOCC2)CC1=O` (stereo unspecified), the compound was classed as inactive in assay [1], in assay [5], in assay [8], in assay [3] and in assay [4].
In the case of `FC(F)C(F)(F)OCC(Cn1cncn1)c1ccc(Cl)cc1Cl` (stereo unspecified), the compound was classed as inactive in assay [1] and in assay [4]. The results for the AC50 in assay [5] and in assay [3] were 37.3 µM (active) and 75.8 µM (active), respectively.

Source of the values: PubChem BioAssay (EPA / NIEHS).
